Drawing on PubChem BioAssay (NCI), this text covers growth for 38 compounds.

Compounds without any hit were thinned out: in the full panel of roughly 83,000, 20% have a hit.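 Plates (96-well) were seeded with cells, treated with compound at one concentration, and incubated for 48 hours before percent growth was determined.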 Values without a mark were called inactive. The source made the active and inactive calls. The calls were made as follows: active = growth percent below 10; inactive = the rest.

The test system of one assay is 786-0 renal. Kind of assay: NCI-60 one-dose screen, 48 h (100 = growth as untreated, 0 = no growth, -100 = all killed). As to conditions: 10 µM unless noted.
Consider `CCCCCCCCn1ccc2cc(NC(=O)Cn3cc(CN4CCCC4)nn3)ccc21`, for which the growth is 16.8%.

In the case of `CCCCCCCOc1c(OC)cc(C2CC(=O)Nc3c2c(C)nn3-c2nc3ccccc3[nH]2)cc1OC` (stereo not drawn), the growth was 4.68% (active).

In the case of `COc1cc(-c2nc(N3CCN(C)CC3)c3ccccc3n2)cc(OC)c1OC`, the growth was 47.5%.

Regarding `CCC(CO)Nc1nc2ccc(Cl)cc2c2ccccc12` (stereo not drawn), the growth is 41.6%.

For `NS(=O)(=O)c1ccc(-n2nc(C(=O)N/N=C\c3ccc(F)cc3)cc2-c2ccc(Cl)cc2)cc1`, the growth is 105%.

In the case of `O=S(=O)(NCCCNc1cc(-c2c(-c3cccc(O)c3)nc3sccn23)ccn1)c1cccc(Cl)c1`, the growth is 54.8%.

As for `CC(=O)n1c(-c2ccc(Cl)cc2)nc2c(c1=O)C(c1ccc(Cl)cc1)c1sc3c(Cl)cccc3c1O2` (stereo not drawn), the growth is -50.1% (active).

As for `C=C(C)[C@@H]1CC[C@]2(C(=O)NC3CCCCC3)CC[C@]3(C)[C@H](CC[C@@H]4[C@@]5(C)CCC(=O)C(C)(C)[C@@H]5CC[C@]43C)[C@@H]12`, the growth was 85.7%.

With `O=[N+]([O-])c1ccc(-c2cc(-c3ccc(Nc4nc(Nc5ccc(Cl)cc5)nc(Nc5ccc(Cl)cc5)n4)cc3)no2)cc1`, the growth is 89.7%.

In the case of `Cc1c2c(c(C)c3c1oc1cc(O)ccc13)C(=O)N(CCN1CCCCC1)C2=O`, the growth is 71.7%.

The next assay deals with COLO 205 colon. The assay is described as above. The following applies: 10 µM unless noted.
Consider `COc1cc(Cn2ncc3ccc(NC(=O)c4cc5ccccc5oc4=N)cc32)cc(OC)c1OC`, for which the growth was 55.1%.

Turning to `N=C1C(c2nc(-c3ccc(Br)cc3)cs2)=C(O)CN1Cc1cccnc1`, the growth is 87.5%.

Regarding `COc1ccc(/C=C/c2c(C(=O)/C=C/c3cccs3)c(C)nc3ccccc23)cc1`, the growth was 78.4%.

With `N#C/C(=C\c1ccc(Br)cc1)n1nnc2cc(F)c(F)cc21`, the growth is 25.7%.

Consider `C[C@@H]1N=C(c2ccc3ccccc3n2)Nc2nc3ccccn3c2C1=O`, for which the growth is 113%.

In the case of `CCCCc1ccc(Nc2ccc(Nc3ccc(CCCC)cc3S(=O)(=O)O)c3c2C(=O)c2ccccc2C3=O)c(S(=O)(=O)O)c1`, the growth is 101%.

For `COc1ccc(OC)c2c1[nH]c(=O)c1c3ncccc3cn21`, the growth was 22.8%.

As to `COc1ccc(NC(=O)CSc2nc(C)c(C(C)=O)n2-c2ccc(Cl)cc2)cc1`, the growth was 102%.

In the case of `COc1cccc(-c2nn(-c3ccccc3)cc2-c2ccnc(NCCNC(=O)Nc3cccc(C(F)(F)F)c3)c2)c1`, the growth is -13.3% (active).

Take `O=C(NCCCNc1cc(-c2cn(-c3ccccc3)nc2-c2cccc(O)c2)ccn1)c1ccccc1`: the growth was -60.3% (active).

Take `Cc1cc(NCc2cc(Nc3ccnc4cc(Cl)ccc34)ccc2F)nc(N2CCCC2)n1`: the growth is -78.4% (active).

With `Oc1ccc(CN2CCC(N3CCOCC3)CC2)c2cccnc12`, the growth is 104%.

Turning to `CCN(CC)c1nc(SCC(=O)Nc2nc3ccc(C)cc3s2)nc(-c2ccccc2)c1C#N`, the growth is 102%.

For `Clc1cccc(Cl)c1C(Nc1nc2ccccc2s1)Nc1nc2ccccc2s1`, the growth is 114%.

Regarding `C[C@H]1[C@H]2[C@H]3CC[C@@H]4[C@@]5(C)C/C(=C/c6cccnc6)C(=O)C(C)(C)[C@@H]5CC[C@@]4(C)[C@]3(C)CC[C@]23CO[C@]1(C)[C@@H](C(=O)/C=C\c1cccnc1)C3`, the growth is -56.8% (active).

Regarding `O=c1ccn2nc3ccccc3c2[nH]1`, the growth was 124%.

For the compound `COc1ccccc1NC(=O)N/C(N)=N/c1nc2ccccc2s1`, the growth was -3.41% (active).

Turning to `COc1c(CCC[P+](c2ccccc2)(c2ccccc2)c2ccccc2)cc2c(c1OC)OCO2`, the growth is -55.6% (active).

For the compound `COc1ccc(C(=O)Nn2c(NCC(=O)N3c4ccccc4Sc4ccccc43)nnc2-c2ccc(O)cc2)cc1`, the growth is 112%.

With `COc1ccc(-c2nc3c(c(=O)n2C(C)=O)C(c2ccc(Cl)cc2)c2sc4c(Cl)cccc4c2O3)cc1` (stereo not drawn), the growth was -62.3% (active).

Consider `Cc1nc2c(c(N3CCCc4ccccc43)n1)CCC2`, for which the growth was -59.5% (active).

For `CC1=C([Se]CC(OC(=O)CC[Se]c2ccccc2)C(=O)NCCCCCC(=O)OCc2ccccc2)C(=O)c2ccccc2C1=O` (stereo not drawn), the growth is 105%.

Regarding `Cc1cc(NCCCCNc2ccnc3cc(Cl)ccc23)nc(Nc2ccc(C(=O)N3CCCC3)cc2)n1`, the growth was -42.8% (active).

Turning to `Cc1ccc(N(C(=O)CCc2c[nH]c3ccccc23)[C@H](C(=O)Nc2ccc(Cl)cc2)c2cccc([N+](=O)[O-])c2)cc1`, the growth is 95%.

As for `O=c1[nH]c2ccccc2n1C1CCN(CCOc2ccccc2)CC1`, the growth is 94.3%.

Turning to `c1ccc2c(c1)nc(CN1CCOCC1)n1cc(N3CCCC3)nc21`, the growth is 103%.

`CC/C=C1/C(=O)C=C[C@@H]1C/C=C\CCCC(=O)O`: the growth was 108%.

Regarding `COC(=O)[C@]12CC[C@@H](C)[C@H](C)[C@@H]1C1=CC[C@@H]3[C@@]4(C)C(C=O)=C[C@@](C)(COS(C)(=O)=O)C4[C@H](O)C[C@@]3(C)[C@]1(C)CC2` (stereo partly drawn), the growth is -70.8% (active).

`CCCCCCCCn1ccc2cc(NC(=O)Cn3cc(CN4CCCC4)nn3)ccc21`: the growth was -81.4% (active).

On to `CCCCCCCOc1c(OC)cc(C2CC(=O)Nc3c2c(C)nn3-c2nc3ccccc3[nH]2)cc1OC` (stereo not drawn), for which the growth is 3.24% (active).

As to `COc1cc(-c2nc(N3CCN(C)CC3)c3ccccc3n2)cc(OC)c1OC`, the growth is 81.5%.

With `CCC(CO)Nc1nc2ccc(Cl)cc2c2ccccc12` (stereo not drawn), the growth is 86.4%.

`NS(=O)(=O)c1ccc(-n2nc(C(=O)N/N=C\c3ccc(F)cc3)cc2-c2ccc(Cl)cc2)cc1`: the growth is 116%.

In the case of `O=S(=O)(NCCCNc1cc(-c2c(-c3cccc(O)c3)nc3sccn23)ccn1)c1cccc(Cl)c1`, the growth was 46.3%.

For the compound `CC(=O)n1c(-c2ccc(Cl)cc2)nc2c(c1=O)C(c1ccc(Cl)cc1)c1sc3c(Cl)cccc3c1O2` (stereo not drawn), the growth was -55.9% (active).

`C=C(C)[C@@H]1CC[C@]2(C(=O)NC3CCCCC3)CC[C@]3(C)[C@H](CC[C@@H]4[C@@]5(C)CCC(=O)C(C)(C)[C@@H]5CC[C@]43C)[C@@H]12`: the growth was 103%.

On to `O=[N+]([O-])c1ccc(-c2cc(-c3ccc(Nc4nc(Nc5ccc(Cl)cc5)nc(Nc5ccc(Cl)cc5)n4)cc3)no2)cc1`, for which the growth is 95.4%.

For the compound `Cc1c2c(c(C)c3c1oc1cc(O)ccc13)C(=O)N(CCN1CCCCC1)C2=O`, the growth is 85.8%.
